Results filed as inconclusive are left out. Calls of active or inactive are those of the source. Unless noted, calls come from the whole dose curve; as a rule, active = well fitted curve in the direction sought with a large enough effect in the repeat runs; inconclusive = weak or mixed curves; inactive = no such curve, though single readings can be large; an effect the other way counts as inactive or inconclusive.
Assays:
[1] = qHTS assay to identify small molecule antagonists of the thyroid receptor (TR) signaling pathway (AID 743065); note: series mostly up to about 70 µM; nearly all actives have a fitted effect of over 55% in size
Method in brief: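 GH3.TRE-Luc rat pituitary cells (two TREs driving luciferase) were dosed with compound, then stimulated with 1 nM T3 (final) for 23.5 h at 37 C. ONE-Glo luminescence was the read-out, with CellTiter-Fluor fluorescence as the cytotoxicity counter-screen.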

[2] = test system: thyroid hormone receptor (rat, GH3 cells); experiment: qHTS assay to identify small molecule agonists of the thyroid receptor (TR) signaling pathway (AID 743066; calls by dose curve)
[3] = molecular target: Estrogen receptor (Homo sapiens) (UniProt P03372); experiment: qHTS assay to identify small molecule antagonists of the estrogen receptor alpha (ER-alpha) signaling pathway (AID 743069; active = well fitted curve in the direction sought with a large enough effect in the signal ratio in the repeat runs, not every such curve was filed as active; the % refers to the signal ratio)
Estrogen receptor (Homo sapiens), sequence (P03372 whole entry, looked up): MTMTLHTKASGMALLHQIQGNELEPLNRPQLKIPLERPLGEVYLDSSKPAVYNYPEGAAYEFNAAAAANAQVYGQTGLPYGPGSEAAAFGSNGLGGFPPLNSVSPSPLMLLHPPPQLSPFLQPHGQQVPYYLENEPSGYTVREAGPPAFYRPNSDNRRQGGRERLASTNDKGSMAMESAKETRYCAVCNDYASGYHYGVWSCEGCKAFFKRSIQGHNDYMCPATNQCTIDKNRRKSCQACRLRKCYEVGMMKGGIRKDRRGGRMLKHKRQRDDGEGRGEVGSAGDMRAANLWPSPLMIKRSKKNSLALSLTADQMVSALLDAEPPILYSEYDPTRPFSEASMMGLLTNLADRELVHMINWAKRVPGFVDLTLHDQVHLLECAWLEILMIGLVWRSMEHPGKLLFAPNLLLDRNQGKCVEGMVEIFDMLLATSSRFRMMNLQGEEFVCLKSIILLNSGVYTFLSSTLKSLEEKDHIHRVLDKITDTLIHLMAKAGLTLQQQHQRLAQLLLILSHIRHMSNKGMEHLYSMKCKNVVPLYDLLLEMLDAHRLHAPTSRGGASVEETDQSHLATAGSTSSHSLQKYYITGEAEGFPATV
Method in brief: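 In this cell-based reporter format, GripTite HEK293 cells harbouring ER-alpha-UAS-bla were grown overnight with 2% charcoal-stripped FBS, dosed with DMSO-dissolved compounds, then challenged with 17beta-estradiol. After 18 hr at 37C, beta-lactamase activity was detected by FRET fluorescence.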

[4] = molecular target: Estrogen receptor (Homo sapiens) (UniProt P03372); experiment: qHTS assay to identify small molecule agonists of the estrogen receptor alpha (ER-alpha) signaling pathway (AID 743075; calls by dose curve)
[5] = molecular target: Estrogen receptor (Homo sapiens) (UniProt P03372); experiment: qHTS assay to identify small molecule agonists of the estrogen receptor alpha (ER-alpha) signaling pathway using the BG1 cell line (AID 743079); note: nearly all actives have a fitted effect of over 20% in size
[6] = qHTS assay to identify small molecule antagonists of the estrogen receptor alpha (ER-alpha) signaling pathway using the BG1 cell line (AID 743080; calls by dose curve; note: series mostly up to about 70 µM; nearly all actives have a fitted effect of over 25% in size)
Method in brief: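 Antagonist mode: compounds in DMSO were pinned onto BG1-Luc-4E2 cells alongside 17beta-estradiol agonist, incubated 21.5 h, and ERE-driven luciferase measured with ONE-Glo. Cytotoxicity was multiplexed using CellTiter-Fluor fluorescence.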

[7] = qHTS assay to identify small molecule antagonists of the estrogen receptor alpha (ER-alpha) signaling pathway using the BG1 cell line - cell viability counter screen (AID 743081);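 note: compound given together with 17beta-estradiol as the ER stimulus; series mostly up to about 70 µM; nearly all actives have a fitted effect of over 45% in size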
Aromatase (Homo sapiens) = Aromatase (Homo sapiens) (UniProt P11511); experiment: qHTS assay to identify aromatase inhibitors (AID 743083); note: series mostly up to about 70 µM; nearly all actives have a fitted effect of over 55% in size
Aromatase (Homo sapiens), sequence (P11511 whole entry, looked up): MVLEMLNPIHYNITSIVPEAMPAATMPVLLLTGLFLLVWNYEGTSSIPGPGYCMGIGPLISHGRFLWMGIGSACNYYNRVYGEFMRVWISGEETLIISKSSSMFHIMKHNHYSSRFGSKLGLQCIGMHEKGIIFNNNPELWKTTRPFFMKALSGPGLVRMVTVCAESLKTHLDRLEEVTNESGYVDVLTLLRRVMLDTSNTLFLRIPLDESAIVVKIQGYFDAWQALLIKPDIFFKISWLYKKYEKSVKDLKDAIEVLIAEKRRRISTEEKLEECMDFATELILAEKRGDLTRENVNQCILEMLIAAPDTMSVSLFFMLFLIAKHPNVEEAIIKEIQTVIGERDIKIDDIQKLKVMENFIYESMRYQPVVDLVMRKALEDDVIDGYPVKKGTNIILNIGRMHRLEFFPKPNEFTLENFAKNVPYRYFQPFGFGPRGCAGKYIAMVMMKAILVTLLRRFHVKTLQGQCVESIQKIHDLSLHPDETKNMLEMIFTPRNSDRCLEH

[8] = qHTS assay to identify aromatase inhibitors - cell viability counter screen (AID 743084);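 note: cells stimulated with testosterone during compound exposure; nearly all actives have a fitted effect of over 55% in size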
[9] = molecular target: Aryl hydrocarbon receptor (Homo sapiens) (UniProt P35869); experiment: qHTS assay to identify small molecule that activate the aryl hydrocarbon receptor (AhR) signaling pathway (AID 743085);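 note: HG2L7.5c1 human HepG2 liver cells with stably integrated DRE-driven firefly reporter; series mostly up to about 70 µM; nearly all actives have a fitted effect of over 15% in size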
Aryl hydrocarbon receptor (Homo sapiens), sequence (P35869 whole entry, looked up): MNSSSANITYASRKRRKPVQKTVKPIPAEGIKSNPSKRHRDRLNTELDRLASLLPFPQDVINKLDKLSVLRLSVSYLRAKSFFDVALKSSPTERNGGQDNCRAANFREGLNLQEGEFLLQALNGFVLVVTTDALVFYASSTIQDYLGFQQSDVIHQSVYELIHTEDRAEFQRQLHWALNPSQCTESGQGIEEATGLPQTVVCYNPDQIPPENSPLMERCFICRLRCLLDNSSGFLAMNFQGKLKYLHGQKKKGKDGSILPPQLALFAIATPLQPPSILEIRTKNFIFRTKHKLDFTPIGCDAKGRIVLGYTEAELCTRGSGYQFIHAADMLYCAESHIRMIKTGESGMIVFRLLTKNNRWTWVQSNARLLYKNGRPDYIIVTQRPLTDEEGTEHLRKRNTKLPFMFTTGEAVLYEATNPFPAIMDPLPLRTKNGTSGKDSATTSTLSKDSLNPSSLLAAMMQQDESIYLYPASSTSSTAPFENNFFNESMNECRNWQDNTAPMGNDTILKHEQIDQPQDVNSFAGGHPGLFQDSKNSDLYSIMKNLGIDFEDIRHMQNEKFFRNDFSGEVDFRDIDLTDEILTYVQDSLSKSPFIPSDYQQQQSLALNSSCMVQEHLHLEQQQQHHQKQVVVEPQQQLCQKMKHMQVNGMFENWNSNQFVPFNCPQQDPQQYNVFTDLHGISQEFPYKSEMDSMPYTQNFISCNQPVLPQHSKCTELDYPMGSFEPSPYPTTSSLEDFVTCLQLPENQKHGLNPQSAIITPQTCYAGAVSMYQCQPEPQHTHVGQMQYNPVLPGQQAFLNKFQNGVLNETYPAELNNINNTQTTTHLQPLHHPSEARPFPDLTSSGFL
Method in brief: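 A multiplexed format paired cell viability (CellTiter-Fluor fluorescence) with AhR-dependent luciferase output (ONE-Glo luminescence) in the same wells of HepG2 DRE-luc cells after 24 h compound exposure at 37C.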

[10] = qHTS assay to identify small molecule that activate the aryl hydrocarbon receptor (AhR) signaling pathway - cell viability counter screen (AID 743086);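 note: HepG2 liver cells carrying the AhR DRE luciferase reporter; series mostly up to about 70 µM; nearly all actives have a fitted effect of over 45% in size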
Method in brief: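 HepG2-AhR-luc (HG2L7.5c1) cells, 4000/well, treated 24 h at 37 C with compound; viability measured as CellTiter-Fluor fluorescence after 30 min in the same wells as the luciferase read.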

[11] = molecular target: Peroxisome proliferator-activated receptor gamma (Homo sapiens) (UniProt P37231); experiment: qHTS assay to identify small molecule agonists of the peroxisome proliferator-activated receptor gamma (PPARg) signaling pathway (AID 743094; active = well fitted activation curve with a large enough effect in the signal ratio in the repeat runs, not every such curve was filed as active; the % refers to the signal ratio)
Peroxisome proliferator-activated receptor gamma (Homo sapiens), sequence (P37231 whole entry, looked up): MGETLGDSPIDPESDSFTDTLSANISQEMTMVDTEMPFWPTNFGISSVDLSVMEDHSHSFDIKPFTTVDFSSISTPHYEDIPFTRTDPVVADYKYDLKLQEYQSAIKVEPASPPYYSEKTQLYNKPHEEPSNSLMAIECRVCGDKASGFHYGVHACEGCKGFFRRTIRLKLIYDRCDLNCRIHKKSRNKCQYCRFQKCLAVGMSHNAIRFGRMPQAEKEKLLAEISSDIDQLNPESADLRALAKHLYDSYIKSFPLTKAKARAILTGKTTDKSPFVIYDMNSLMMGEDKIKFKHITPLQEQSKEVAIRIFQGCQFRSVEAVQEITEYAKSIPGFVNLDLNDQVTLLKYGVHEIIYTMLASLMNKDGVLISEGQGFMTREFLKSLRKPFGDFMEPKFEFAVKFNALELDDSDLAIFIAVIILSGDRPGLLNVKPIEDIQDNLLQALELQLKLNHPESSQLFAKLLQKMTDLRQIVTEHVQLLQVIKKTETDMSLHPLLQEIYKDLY
Method in brief: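 HEK293H PPARg-bla cells, 5 h settle at 37C/5% CO2; compound (DMSO) 17 h, 37C; B/G FRET substrate 1 h RT; fluorescence intensity read-out. qHTS format.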

[12] = qHTS assay to identify small molecule antagonists of the peroxisome proliferator-activated receptor gamma (PPARg) signaling pathway - cell viability counter screen (AID 743194); note: nearly all actives have a fitted effect of over 55% in size
Method in brief: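 Cytotoxicity counter screen in PPARg-bla HEK293H cells, same wells as reporter assay. Compounds plus 50 nM rosiglitazone (final) for 17 h at 37 C, then viability read by CellTiter-Glo luminescence.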

[13] = qHTS assay for small molecule agonists of the antioxidant response element (ARE) signaling pathway (AID 743202; active = well fitted activation curve with a large enough effect in the signal ratio in the repeat runs, not every such curve was filed as active; the % refers to the signal ratio)
Method in brief: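 HepG2 ARE-bla cells; 16 h treatment at 37 C; FRET-based beta-lactamase fluorescence read after 2 h substrate incubation at room temperature.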

[14] = qHTS assay for small molecule agonists of the antioxidant response element (ARE) signaling pathway - cell viability counter screen (AID 743203; calls by dose curve; note: nearly all actives have a fitted effect of over 55% in size)
Method in brief: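 Luminescence read-out (CellTiter-Glo, 30 min at room temperature) measured cell viability in the same wells as the ARE beta-lactamase reporter. HepG2 ARE-bla cells were treated with compounds for 16 hrs at 37C/5% CO2.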

[15] = qHTS assay for small molecule activators of the heat shock response signaling pathway - cell viability counter screen (AID 743209); note: nearly all actives have a fitted effect of over 50% in size
Method in brief: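 HSE-bla HeLa; 1500 cells/well; overnight 37 C, 5% CO2; compound 5 h 37 C; LiveBLAzer B/G substrate 2.5 h RT; CellTiter-Glo 30 min RT; luminescence.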

[16] = qHTS assay for small molecule activators of the heat shock response signaling pathway (AID 743210; active = well fitted activation curve with a large enough effect in the signal ratio in the repeat runs, with a control signal flat, not every such curve was filed as active; the % refers to the signal ratio;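 note: HeLa cells with beta-lactamase reporter driven by heat shock elements; series mostly up to about 63 µM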)
Method in brief: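 Following overnight attachment, HSE-bla HeLa cells received test compounds for 5 h at 37 C; beta-lactamase activity was then detected via FRET substrate fluorescence.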

[17] = qHTS assay to identify small molecule agonists of the peroxisome proliferator-activated receptor delta (PPARd) signaling pathway - cell viability counter screen (AID 743211); note: nearly all actives have a fitted effect of over 55% in size
Method in brief: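 Tox21 library compounds, delivered in DMSO, were incubated 17 h with PPARd-bla HEK293H cells; cytotoxicity was taken from CellTiter-Glo luminescence read 30 min after reagent addition.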

[18] = qHTS assay to identify small molecule antagonists of the estrogen receptor alpha (ER-alpha) signaling pathway - cell viability counter screen (AID 743074; calls by dose curve; note: nearly all actives have a fitted effect of over 45% in size)
[19] = molecular target: Peroxisome proliferator-activated receptor gamma (Homo sapiens) (UniProt P37231); experiment: qHTS assay to identify small molecule antagonists of the peroxisome proliferator-activated receptor gamma (PPARg) signaling pathway (AID 743191; calls by dose curve; note: series mostly up to about 63 µM; nearly all actives have a fitted effect of over 30% in size)
Method in brief: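 GeneBLAzer PPARg UAS-bla HEK293H cells, 5 h post-plating, exposed to compounds 17 h at 37C. LiveBLAzer B/G FRET substrate added for 1 h at room temperature; beta-lactamase reporter read by fluorescence intensity.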
% is set by controls: 0 for no effect and ±100 for the full control effect.

CC(=O)N[C@H]1[C@H]([C@H](O)[C@H](O)CO)OC(C(=O)O)=C[C@@H]1N=C(N)N
inactive: Potency [1] | outcome [2] | Potency [3] | Potency [4] | Potency [5] | Potency [6] | outcome [7] | outcome (Aromatase (Homo sapiens)) | Potency [8] | Potency [9] | Potency [10] | Potency [11] | outcome [12] | Potency [13] | outcome [14] | outcome [15] | outcome [16] | outcome [17]

CCOC(=O)c1ccccc1
inactive: Potency [1] | outcome [2] | Potency [3] | Potency [18] | Potency [4] | Potency [6] | outcome [7] | outcome (Aromatase (Homo sapiens)) | Potency [8] | Potency [11] | Potency [19] | outcome [12] | outcome [14] | outcome [15] | outcome [16] | outcome [17]

COC(=O)C1=C(C)NC(C)=C(C(=O)OC(C)C)C1c1cccc2nonc12 (configuration not stated)
inactive: Potency [1] | outcome [2] | Potency [18] | outcome [7] | outcome (Aromatase (Homo sapiens)) | Potency [8] | Potency [10] | Potency [11] | Potency [19] | outcome [12] | Potency [13] | outcome [14] | outcome [15] | outcome [16] | outcome [17]

COc1cc(C(=O)OC(COCCC(C)C)CN2CCOCC2)cc(OC)c1OC (configuration not stated)
inactive: Potency [1] | outcome [2] | Potency [18] | Potency [4] | Potency [5] | Potency [6] | outcome (Aromatase (Homo sapiens)) | Potency [8] | Potency [9] | Potency [10] | Potency [11] | Potency [19] | outcome [12] | Potency [13] | outcome [15] | outcome [16] | outcome [17]

CCN[C@@H]1C[C@H](N)[C@@H](OC2OC(CN)=CCC2N)[C@H](O)[C@H]1O[C@H]1OC[C@](C)(O)[C@H](NC)[C@H]1O (some centres not stated)
inactive: Potency [1] | outcome [2] | Potency [18] | Potency [6] | outcome [7] | outcome (Aromatase (Homo sapiens)) | Potency [8] | Potency [9] | Potency [10] | ratio activity, negative = inhibition [19] -0.0427% [at 0.55 µM] | activity change, negative = cytotoxicity [12] -4.19% [at 0.55 µM] | activation [13] -10.7% [at 0.756 µM] | viability change, negative = cytotoxic [14] -2.08% [at 0.756 µM] | activity change, negative = cytotoxicity [15] 9.84% [at 0.55 µM] | activation [16] -1.49% [at 0.55 µM] | activity change, negative = cytotoxicity [17] 7.95% [at 0.55 µM]

c1ccc(CCc2ccccc2)cc1
inactive: Potency [1] | outcome [2] | Potency [18] | outcome [7] | outcome (Aromatase (Homo sapiens)) | Potency [8] | Potency [9] | Potency [10] | Potency [11] | Potency [19] | outcome [14] | outcome [15] | outcome [16] | outcome [17]

Nc1ccccn1
inactive: Potency [1] | outcome [2] | Potency [18] | outcome [7] | outcome (Aromatase (Homo sapiens)) | Potency [8] | Potency [9] | Potency [10] | outcome [12] | outcome [14] | outcome [15] | outcome [16] | outcome [17]

C[N+]1(CC2COC(c3ccccc3)(c3ccccc3)O2)CCCCC1 (configuration not stated)
inactive: Potency [1] | outcome [2] | Potency [18] | outcome [7] | outcome (Aromatase (Homo sapiens)) | Potency [8] | Potency [9] | Potency [10] | outcome [12] | Potency [13] | outcome [14] | outcome [15] | outcome [16] | outcome [17]

CNCCO
inactive: Potency [1] | outcome [2] | Potency [18] | outcome [7] | outcome (Aromatase (Homo sapiens)) | Potency [8] | Potency [9] | Potency [10] | Potency [11] | Potency [19] | outcome [12] | outcome [15] | outcome [16] | outcome [17]

O=C1CCCCCCCCCCCCCCO1
inactive: Potency [1] | outcome [2] | Potency [18] | outcome [7] | outcome (Aromatase (Homo sapiens)) | Potency [8] | Potency [9] | Potency [10] | Potency [11] | outcome [12] | outcome [14] | outcome [15] | outcome [16] | outcome [17]

C1CCC2=NCCCN2CC1
inactive: Potency [1] | outcome [2] | Potency [18] | outcome [7] | outcome (Aromatase (Homo sapiens)) | Potency [8] | Potency [9] | Potency [10] | outcome [12] | outcome [14] | outcome [15] | outcome [16]

C[N+](C)(CCOc1ccccc1)Cc1cccs1
inactive: Potency [1] | outcome [2] | Potency [18] | outcome [7] | outcome (Aromatase (Homo sapiens)) | Potency [8] | Potency [9] | Potency [10] | outcome [12] | Potency [13] | outcome [14] | outcome [15] | outcome [16] | outcome [17]

CCCc1ncc(C[n+]2ccccc2C)c(N)n1
inactive: Potency [1] | outcome [2] | Potency [18] | outcome [7] | outcome (Aromatase (Homo sapiens)) | Potency [8] | Potency [9] | Potency [10] | Potency [19] | outcome [12] | Potency [13] | outcome [14] | outcome [15] | outcome [16] | outcome [17]

CCCCCC(C)N (configuration not stated)
inactive: Potency [1] | outcome [2] | Potency [18] | Potency [6] | outcome [7] | outcome (Aromatase (Homo sapiens)) | Potency [8] | Potency [9] | Potency [10] | Potency [11] | Potency [19] | outcome [12] | outcome [15] | outcome [16] | outcome [17]

CCCCCCCCN1CCCC1=O
inactive: Potency [1] | outcome [2] | Potency [18] | outcome [7] | outcome (Aromatase (Homo sapiens)) | Potency [8] | Potency [9] | Potency [10] | Potency [11] | Potency [19] | outcome [12] | outcome [14] | outcome [15] | outcome [16] | outcome [17]

From PubChem BioAssay (Tox21)
